Among all 310,000 compounds or so, about 14,000 (4.5%) showed an effect of 50% or more. The effect is printed as a negative number. Only a selection was taken, and strong results are over-represented in it overall.
Target: human ether-à-go-go-related gene (hERG) potassium channel (human, UniProt Q12809)
Test: primary screen, population patch clamp on CHO cells stably expressing hERG; higher = less effect of the substance
Protocol: Briefly, Chinese hamster ovary (CHO) cells stably expressing the hERG channel were dislodged from tissue culture flasks and dispensed into PPC plates. […] During the recording, background leak currents were estimated by a 100 ms step to -80 mV from an initial holding potential of -70 mV and subtracted from the subsequent current measurement. The campaign was conducted in two phases using slight differences in recording protocol. In the first phase, the initial voltage pulse used a 100 ms step to -30 mV from a holding potential of -70 mV, a 2 s conditioning step to +25 mV, and a 2 s test step to -30 mV. During the second phase of the screen, the potential during the conditioning step was raised to +45 mV. In both phases of the campaign, a secondary voltage pulse was applied using the same parameters as the second phase initial pulse. The initial and secondary pulses were applied in the absence of compound, and upon application of 1 μM and 10 μM test concentrations. […]
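Note: peak tail current of the secondary pulse compared with the same well before compound.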

human ether-à-go-go-related gene (hERG) potassium channel, sequence (Q12809 whole entry, looked up): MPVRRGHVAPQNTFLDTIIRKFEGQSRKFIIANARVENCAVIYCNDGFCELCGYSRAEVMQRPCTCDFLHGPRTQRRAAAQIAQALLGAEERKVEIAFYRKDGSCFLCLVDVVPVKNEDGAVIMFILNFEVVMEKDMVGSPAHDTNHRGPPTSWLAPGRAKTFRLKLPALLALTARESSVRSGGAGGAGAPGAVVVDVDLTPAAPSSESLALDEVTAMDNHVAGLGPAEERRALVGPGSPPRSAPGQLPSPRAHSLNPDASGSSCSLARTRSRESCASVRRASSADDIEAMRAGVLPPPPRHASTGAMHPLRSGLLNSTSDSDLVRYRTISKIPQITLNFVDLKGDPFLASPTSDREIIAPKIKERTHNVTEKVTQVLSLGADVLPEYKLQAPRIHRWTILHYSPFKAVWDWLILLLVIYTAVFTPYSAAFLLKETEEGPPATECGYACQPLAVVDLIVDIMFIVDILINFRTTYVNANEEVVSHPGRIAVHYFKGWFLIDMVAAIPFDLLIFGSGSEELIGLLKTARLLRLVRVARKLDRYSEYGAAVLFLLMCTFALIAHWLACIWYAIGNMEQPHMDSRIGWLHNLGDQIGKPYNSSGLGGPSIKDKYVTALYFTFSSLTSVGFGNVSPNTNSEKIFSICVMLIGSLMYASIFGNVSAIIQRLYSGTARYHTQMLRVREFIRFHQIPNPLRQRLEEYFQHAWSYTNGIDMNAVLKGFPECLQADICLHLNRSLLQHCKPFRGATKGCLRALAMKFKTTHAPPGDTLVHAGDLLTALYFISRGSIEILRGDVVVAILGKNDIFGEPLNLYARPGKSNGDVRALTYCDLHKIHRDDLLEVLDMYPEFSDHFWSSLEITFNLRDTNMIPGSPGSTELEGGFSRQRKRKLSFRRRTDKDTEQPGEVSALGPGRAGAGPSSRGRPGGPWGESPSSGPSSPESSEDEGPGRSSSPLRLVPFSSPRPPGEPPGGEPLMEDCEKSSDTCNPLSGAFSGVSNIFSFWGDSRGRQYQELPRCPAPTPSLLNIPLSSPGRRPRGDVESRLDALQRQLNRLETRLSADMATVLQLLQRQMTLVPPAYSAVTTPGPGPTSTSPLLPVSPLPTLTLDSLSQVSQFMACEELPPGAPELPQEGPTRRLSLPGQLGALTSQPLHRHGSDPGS

Row | SMILES | hERG current change (%, negative = inhibition) at 10uM
1 | Fc1ccc(-c2csc(-c3ccc(C4SCCS4)cc3)n2)cc1F | 4.89%
2 | CN(C)c1ccc(C2N(C(=O)N3CCOCC3)CCN2S(=O)(=O)c2ccccc2)cc1 (stereo not drawn) | 3.98%
3 | COc1ccc(CCNCc2ccc(OC)c(OC)c2OC)cc1 | -37.6%
4 | O=C(CNCc1ccc(Cl)cc1)NCc1ccco1.O=C(O)C(=O)O | -17.3%
5 | COc1ccc(S(=O)(=O)Cc2ccc(C(=O)NCCCN(C)c3ccccc3)o2)cc1 | -59.4%
6 | C=CCN(c1ccc(Br)cc1C(=O)OC)S(C)(=O)=O | 0.801%
7 | N#C/C(=C\C=C\c1ccccc1)C(=O)NCc1ccco1 | -3.85%
8 | COc1ccc(CCC(C)N2CCOCC2)cc1 (stereo not drawn) | 2.71%
9 | Cc1ccc(S(=O)(=O)N(C)C)cc1NC(=O)COC(=O)C1CC1 | 16.2%
10 | O=C1CCN(CCCc2ccccc2)CCN1CCO | 2.01%
11 | CCOc1ccc2oc(C(=O)NCC(C)(C)CN(C)C)c(C)c2c1.Cl | -54.5%
12 | Cc1ccc(-n2c(C)nnc2SCC(=O)N2CCc3ccccc3C2)cc1 | -53.3%
13 | O=C(NCc1cccc(Cl)c1)c1ccc(CS(=O)Cc2ccc(Cl)cc2)o1 (stereo not drawn) | -62.1%
14 | CCOC(=O)c1cccc(N2C(N)=NC(N)=NC2(C)C)c1.Cl | -1.9%
15 | Cc1ccc(S(=O)(=O)N2CCN(C(=O)c3ccc(S(=O)(=O)N4CCCC4)cc3)CC2)cc1 | -6.64%
16 | Cc1ccc(-n2c(C)nc3ccccc3c2=O)cc1C | -52.2%
17 | Cc1cccc(N2CCN(C(=O)c3nn(C)c4c3CS(=O)(=O)c3ccccc3-4)CC2)c1C | -33.4%
18 | NC(=S)N/N=C/c1ccc([N+](=O)[O-])cc1 | -8.06%
19 | Cc1ccc(C)c(OCC(O)CN2CCc3ccccc3C2)c1C.Cl (stereo not drawn) | -65.3%

Row | SMILES | hERG current change (%, negative = inhibition) at 10uM
20 | Cc1ccc(NS(=O)(=O)c2ccc(C3CCCCC3)cc2)cc1 | -10.3%
21 | CN(C)CCCN1c2ccc([N+](=O)[O-])cc2CCc2cc([N+](=O)[O-])ccc21 | -50.3%
22 | COc1cc(SC)ccc1C(=O)NCCNC(=O)c1nonc1N | -6.81%
23 | CC(=O)COc1ccc2c(-c3cccc([N+](=O)[O-])c3)cc(=O)oc2c1 | -25.9%
24 | CC(C)=C1C2CCC1C1C(=O)N(c3nc(-c4ccccc4)c(C)s3)C(=O)C21 (stereo not drawn) | -2.93%
25 | O=C(NCCc1c[nH]c2ccccc12)c1ccc(Cl)cc1 | -12.7%
26 | O=S(=O)(O)c1cccc(N=Nc2c(O)ccc3ccccc23)c1 | 16.4%
27 | CCN(CC)CCN(C(=O)c1ccc(S(=O)(=O)N2CCCCC2)cc1)c1nc2cc3c(cc2s1)OCO3.Cl | -37.6%
28 | CCOc1ccc(S(=O)(=O)NCCC(=O)N2CCN(Cc3ccccc3)CC2)cc1 | -54.2%
29 | c1cc(-c2nnc3n2CCC3)[nH]n1 | 12.5%
30 | CCn1c(COc2cc(C)ccc2C(C)C)nnc1SCC(=O)Nc1nccs1 | 5.52%
31 | CCc1[nH]nc(C(=O)N2CCCC(N3CCN(c4ccccc4C)CC3)C2)c1C (stereo not drawn) | -23.8%
32 | O=C(Cc1ccc(S(=O)(=O)N2CCOCC2)s1)OCc1ccc(Cl)cc1 | -20.1%
33 | CN(Cc1ccccc1)C(=O)COC(=O)c1cc([N+](=O)[O-])ccc1N1CCOCC1 | -56.7%
34 | CCCCn1c(O)c(C=NCCN2CCCCC2)c(=O)[nH]c1=O | -2.31%
35 | COc1ccc(N2CCN(CC(O)COc3ccc(C)c(C)c3)CC2)cc1.Cl (stereo not drawn) | -43.7%
36 | Cc1ccccc1CN1CCN(S(=O)(=O)c2ccc(Cl)s2)CC1 | 3.24%
37 | CN(C1CCCCC1)S(=O)(=O)c1ccc2c(c1)c(=O)c(C(=O)NCCN1CCCC1)cn2C | -27.7%
38 | CN(C)S(=O)(=O)c1ccc(NC(=O)C2CC(=O)N(Cc3ccccc3Cl)C2)cc1 (stereo not drawn) | -0.379%

Row | SMILES | hERG current change (%, negative = inhibition) at 10uM
39 | O=C(NCCCN1CCOCC1)c1ccc2nc(Cc3cccc(Cl)c3)oc2c1 | -7.7%
40 | COc1ccccc1NC(=O)CN1CCC(n2nnc3cc(F)ccc32)CC1 | -55.4%
41 | Cc1cc2oc(=O)cc(C)c2cc1NC(=O)CCC(=O)O | 7.75%
42 | CC(=O)N1c2ccccc2CCc2ccc([N+](=O)[O-])cc21 | 2.5%
43 | CCc1nnc(NC(=O)C2CCN(C(=O)c3ccco3)CC2)s1 | -0.31%
44 | Cc1ccc(NC(=O)C2CSC3(C)CCC(=O)N23)cc1S(=O)(=O)N1CCOCC1 (stereo not drawn) | 2.81%
45 | N#Cc1c(C(F)(F)F)cc(-c2ccc(Cl)c(Cl)c2)nc1SCCN1CCOCC1 | 6.62%
46 | CCOc1ccc(OCCC(=O)N2CCN(S(=O)(=O)c3ccc(F)cc3)CC2)cc1 | -6.61%
47 | Br.CCCN(CCC)C1CCc2ccc(O)cc2C1 (stereo not drawn) | -70%
48 | COC(=O)c1ccc(C(=O)OC)c(NC(=O)C2CC2)c1 | -68.9%
49 | CCOC(=O)c1cnc2c(C)cccc2c1Nc1cccc(C(=O)O)c1.Cl | -8.37%
50 | CCOc1ccc(CCNC(=O)C2CCN(c3nnc(-n4cccc4)s3)CC2)cc1 | -0.834%
51 | CCN(CC)N=Nc1ccc(S(=O)(=O)N2CCSC2C(=O)[O-])cc1.[K+] (stereo not drawn) | 28.2%
52 | CCn1c(CSc2nc(C)cc(C)n2)nnc1SCC(=O)Nc1nc(-c2ccccc2)cs1 | -9.09%
53 | CCSc1nnc(-c2cccs2)o1 | 10.1%
54 | O=C(CC1SC(=Nc2ccc3c(c2)OCCO3)NC1=O)Nc1ccc(F)cc1F (stereo not drawn) | 8.62%
55 | Cc1ccc[n+](Cc2ccc([N+](=O)[O-])cc2)c1.[Br-] | 27.1%
56 | O=C(c1ccccn1)N1N=C2/C(=C/c3ccccc3)CCCC2C1c1ccccc1 (stereo not drawn) | -37.1%
57 | O=C(c1cnccn1)N1CCN(C/C=C/c2ccccc2)CC1 | -16.6%

— paper PMC4336329 (PLoS ONE, 2015)
